The supplement of paper PMC10849652
The full data set covers some 7,900 targets. This sample favours those with a hit. About 0.6% of all pairs of compound and target were hits.

What was measured:
Experiment in all cases: log2 fold change, soluble protein after heating vs DMSO (PISA); higher = thermal stabilisation; K562 cells, 10 uM, 30 min; active = over 0.2 and 3.5 SD of the protein, either way, in both replicates (recomputed)
[1] = compound: CC1=C(C=C(C=C1)NC(=O)C2=CC(=CC=C2)C(C)(C)C#N)NC3=CC4=C(C=C3)N=CN(C4=O)C
In short: (§1)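 Thermal stability values are relative to control samples and come from duplicates. They are expressed as log2 fold changes. For measurement, K562 cells (2×10^6 cells/mL) received 10 μM compound for 30 min, and aliquots were heated for 3 min over 48°C-58°C, pooled, and extracted at 4°C in PBS with 0.5% NP-40. Soluble protein, the supernatant after 21,000xg for 90 min, was quantified by TMTpro 16plex LC-MS/MS with equalised channel sums.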

[2] = compound: CC1=C(C=C(C=C1)NC(=O)C2=CC(=CC=C2)N(C)C)NC(=O)C3=CC=C(C=C3)O
In short: as §1

[3] = compound: CC1=CC=C(C=C1)SC2=C3C=C(SC3=CN=C2)C(=O)N
In short: as §1

[4] = compound: CC1=NC(=CC=C1)C2=C(N=C(N2)C(C)(C)C)C3=CC4=NC=CN=C4C=C3
In short: as §1

Nexturastat A = compound: CCCCN(Cc1ccc(C(=O)NO)cc1)C(=O)Nc1ccccc1 [Nexturastat A]
In short: as §1

vemurafenib = compound: CCCS(=O)(=O)Nc1ccc(F)c(C(=O)c2c[nH]c3ncc(-c4ccc(Cl)cc4)cc23)c1F [vemurafenib]
In short: as §1

[5] = compound: CCCS(=O)(=O)Nc1ccc(F)c(C(=O)c2c[nH]c3ncc(Cl)cc23)c1F
In short: as §1

[6] = compound: CCCc1cc(C)[nH]c(=O)c1CNC(=O)c1cc(-c2ccnc(N3CCN(C)CC3)c2)cc2c1cnn2C(C)C
In short: as §1

givinostat = compound: CCN(CC)Cc1ccc2cc(COC(=O)Nc3ccc(C(=O)NO)cc3)ccc2c1 [givinostat]
In short: as §1

barasertib = compound: CCN(CCCOc1ccc2c(Nc3cc(CC(=O)Nc4cccc(F)c4)[nH]n3)ncnc2c1)CCOP(=O)(O)O [barasertib]
In short: as §1

[7] = compound: CC[C@@H]1C(=O)N(C)c2cnc(Nc3ccc(C(=O)NC4CCN(C)CC4)cc3OC)nc2N1C1CCCC1
In short: as §1

volasertib = compound: CC[C@@H]1C(=O)N(C)c2cnc(Nc3ccc(C(=O)N[C@H]4CC[C@H](N5CCN(CC6CC6)CC5)CC4)cc3OC)nc2N1C(C)C [volasertib]
In short: as §1

[8] = compound: CC[C@H](C)N1C=C(C2=C(C=C(C=C21)C3=CN=C(C=C3)N4CCNCC4)C(=O)NCC5=C(C=C(NC5=O)C)C)C
In short: as §1

epoxomicin = compound: CC[C@H](C)[C@@H](C(=O)N[C@@H]([C@@H](C)O)C(=O)N[C@@H](CC(C)C)C(=O)[C@]1(CO1)C)NC(=O)[C@H]([C@@H](C)CC)N(C)C(=O)C [epoxomicin]
In short: as §1

[9] = compound: CCn1c(C(=O)N(C2CC2)C2CC2)cc2c3c(ncn3C)c(Nc3cc(C)n(C)n3)nc21
In short: as §1

[10] = compound: CCn1cc(-c2ccnc3[nH]c(-c4cccc(CN(C)C)c4)cc23)c(-c2ccc(NC(=O)N(C)C)cc2)n1
In short: as §1

[11] = compound: CN(C)CC(=O)Nc1ccc2[nH]c(=O)c3ccccc3c2c1
In short: as §1

rosiglitazone = compound: CN(CCOC1=CC=C(C=C1)C[C@H]2C(=O)NC(=O)S2)C3=CC=CC=N3 (racemic) [rosiglitazone]
In short: as §1

[12] = compound: CN1C2=C(C3=C1C(=O)N(N=C3)CC4=CC(=CC=C4)N)SC(=C2)S(=O)C
In short: as §1

[13] = compound: CN1CCC(CNc2ccc3ncc(-c4cccc(OC(F)(F)F)c4)n3n2)CC1
In short: as §1

Measured: log2 fold change

ATP1A1 (UniProt P05023)
inactive: [1] 0.002 | [2] 0.01 | [3] 0.015 | [4] 0.025 | Nexturastat A -0.019 | vemurafenib 0.017 | [5] 0.005 | [6] 0.068 | givinostat -0.001 | barasertib -0.02 | [7] 0.058 | volasertib 0.059 | [8] -0.029 | epoxomicin -0.025 | [9] 0.021 | [10] -0.026 | [11] -0.009 | rosiglitazone -0.004 | [12] -0.053
active: [13] 0.26

ATP6V1H (UniProt Q9UI12)
UniProt Q9UI12, sequence (Q9UI12 whole entry, looked up): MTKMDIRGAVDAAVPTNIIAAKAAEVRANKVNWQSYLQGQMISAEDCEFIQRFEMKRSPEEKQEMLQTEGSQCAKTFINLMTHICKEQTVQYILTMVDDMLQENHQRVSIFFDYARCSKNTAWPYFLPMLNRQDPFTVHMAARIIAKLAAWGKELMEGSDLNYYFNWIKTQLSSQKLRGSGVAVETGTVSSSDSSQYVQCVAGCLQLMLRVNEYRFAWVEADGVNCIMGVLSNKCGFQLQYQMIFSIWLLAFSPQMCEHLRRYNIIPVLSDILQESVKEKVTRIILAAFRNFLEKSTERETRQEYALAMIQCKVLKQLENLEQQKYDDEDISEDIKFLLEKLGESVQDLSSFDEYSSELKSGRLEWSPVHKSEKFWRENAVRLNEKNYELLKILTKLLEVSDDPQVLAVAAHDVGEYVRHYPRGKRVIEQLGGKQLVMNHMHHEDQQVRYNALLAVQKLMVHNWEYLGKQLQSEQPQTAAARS
active: [10] -0.244
inactive: [1] 0.028 | [2] -0.016 | [3] 0.045 | [4] 0.014 | Nexturastat A -0.008 | vemurafenib -0.004 | [5] 0.077 | [6] 0.022 | givinostat 0.03 | barasertib 0.018 | [7] -0.085 | volasertib -0.093 | [8] 0.069 | epoxomicin 0.098 | [9] 0.041 | [11] 0.012 | rosiglitazone 0.048 | [12] -0.026 | [13] -0.069

ATP6V0A2 (UniProt Q9Y487)
inactive: [1] 0.021 | [2] 0.016 | [3] 0.006 | [4] -0.013 | Nexturastat A 0.024 | vemurafenib 0.026 | [5] 0.014 | [6] 0.014 | givinostat 0.02 | barasertib 0.008 | [7] -0.039 | volasertib -0.039 | [8] 0.067 | epoxomicin 0.043 | [9] 0.007 | [10] 0.028 | [11] -0.034 | rosiglitazone -0.037 | [12] 0.006 | [13] -0.169

ACO2 (UniProt Q99798)
inactive: [1] 0.071 | [2] -0.063 | [3] 0.012 | [4] 0.035 | Nexturastat A -0.073 | vemurafenib 0.055 | [5] 0.027 | [6] -0.003 | givinostat -0.014 | barasertib 0.037 | [7] 0.043 | volasertib 0.037 | [8] 0.022 | epoxomicin 0.046 | [9] -0.011 | [10] -0.115 | [11] 0.055 | rosiglitazone -0.023 | [12] -0.118
active: [13] -0.344

ADRM1 (UniProt Q16186)
inactive: [1] 0.067 | [2] 0.009 | [3] -0.013 | [4] 0.024 | Nexturastat A 0.104 | vemurafenib -0.022 | [5] -0.028 | [6] 0.01 | givinostat 0.034 | barasertib -0.021 | [7] 0.122 | volasertib 0.197 | [8] 0.024 | epoxomicin -0.083 | [9] 0.04 | [10] -0.013 | [11] -0.006 | rosiglitazone 0 | [12] 0.045 | [13] 0.062

ATOX1 (UniProt O00244)
UniProt O00244, sequence (O00244 whole entry, looked up): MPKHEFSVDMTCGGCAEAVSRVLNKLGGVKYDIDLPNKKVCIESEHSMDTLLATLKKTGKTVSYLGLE
inactive: [1] 0.056 | [2] -0.065 | [3] 0.275 | [4] 0.239 | Nexturastat A -0.037 | vemurafenib 0.054 | [5] 0.372 | [6] 0.28 | givinostat -0.072 | barasertib -0.025 | [7] 0.009 | volasertib 0 | [8] -0.015 | epoxomicin 0.107 | [9] 0.016 | [10] -0.079 | [11] 0.056 | rosiglitazone 0.012 | [12] -0.023 | [13] 0.094

ATP6AP1 (UniProt Q15904)
UniProt Q15904, sequence (Q15904 whole entry, looked up): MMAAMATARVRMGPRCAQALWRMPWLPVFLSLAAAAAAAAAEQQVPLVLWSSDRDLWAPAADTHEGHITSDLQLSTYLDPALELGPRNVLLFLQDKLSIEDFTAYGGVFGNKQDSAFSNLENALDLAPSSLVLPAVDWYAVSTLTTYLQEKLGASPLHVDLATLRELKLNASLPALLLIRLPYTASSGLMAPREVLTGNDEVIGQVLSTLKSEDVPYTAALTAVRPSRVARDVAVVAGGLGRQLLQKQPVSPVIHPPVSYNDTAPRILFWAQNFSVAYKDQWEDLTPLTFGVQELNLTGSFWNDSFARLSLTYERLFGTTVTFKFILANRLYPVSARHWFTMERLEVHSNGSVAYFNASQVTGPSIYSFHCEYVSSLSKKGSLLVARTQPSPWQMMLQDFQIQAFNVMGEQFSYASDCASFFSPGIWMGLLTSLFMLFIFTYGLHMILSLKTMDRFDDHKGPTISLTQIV
inactive: [1] 0.009 | [2] -0.025 | [3] 0.004 | [4] -0.027 | Nexturastat A 0.114 | vemurafenib -0.003 | [5] -0.018 | [6] -0.009 | givinostat 0.038 | barasertib 0.016 | [7] -0.05 | volasertib -0.02 | [8] 0.033 | epoxomicin 0.09 | [9] 0.011 | [10] 0.037 | [11] -0.074 | rosiglitazone 0 | [12] 0.098 | [13] 0.016

ACBD6 (UniProt Q9BR61)
UniProt Q9BR61, sequence (Q9BR61 whole entry, looked up): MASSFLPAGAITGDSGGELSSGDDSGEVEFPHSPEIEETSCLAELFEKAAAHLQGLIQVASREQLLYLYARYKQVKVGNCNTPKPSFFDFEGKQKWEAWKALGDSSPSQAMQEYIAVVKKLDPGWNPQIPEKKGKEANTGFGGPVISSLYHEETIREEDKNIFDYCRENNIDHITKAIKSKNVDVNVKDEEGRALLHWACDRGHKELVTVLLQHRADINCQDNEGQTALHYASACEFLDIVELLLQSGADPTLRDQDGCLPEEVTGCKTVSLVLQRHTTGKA
inactive: [1] 0.039 | [2] -0.04 | [3] 0.139 | [4] 0.067 | Nexturastat A 0.28 | vemurafenib 0.029 | [5] 0.022 | [6] 0.127 | givinostat -0.011 | barasertib 0.018 | [7] -0.032 | [8] 0.103 | epoxomicin 0.05 | [9] 0.01 | [10] -0.11 | [11] 0.141 | rosiglitazone 0.363 | [12] -0.099 | [13] 0.046
active: volasertib -0.473

ATP12A isoform 2 (UniProt P54707)
UniProt P54707, sequence (P54707 whole entry, looked up): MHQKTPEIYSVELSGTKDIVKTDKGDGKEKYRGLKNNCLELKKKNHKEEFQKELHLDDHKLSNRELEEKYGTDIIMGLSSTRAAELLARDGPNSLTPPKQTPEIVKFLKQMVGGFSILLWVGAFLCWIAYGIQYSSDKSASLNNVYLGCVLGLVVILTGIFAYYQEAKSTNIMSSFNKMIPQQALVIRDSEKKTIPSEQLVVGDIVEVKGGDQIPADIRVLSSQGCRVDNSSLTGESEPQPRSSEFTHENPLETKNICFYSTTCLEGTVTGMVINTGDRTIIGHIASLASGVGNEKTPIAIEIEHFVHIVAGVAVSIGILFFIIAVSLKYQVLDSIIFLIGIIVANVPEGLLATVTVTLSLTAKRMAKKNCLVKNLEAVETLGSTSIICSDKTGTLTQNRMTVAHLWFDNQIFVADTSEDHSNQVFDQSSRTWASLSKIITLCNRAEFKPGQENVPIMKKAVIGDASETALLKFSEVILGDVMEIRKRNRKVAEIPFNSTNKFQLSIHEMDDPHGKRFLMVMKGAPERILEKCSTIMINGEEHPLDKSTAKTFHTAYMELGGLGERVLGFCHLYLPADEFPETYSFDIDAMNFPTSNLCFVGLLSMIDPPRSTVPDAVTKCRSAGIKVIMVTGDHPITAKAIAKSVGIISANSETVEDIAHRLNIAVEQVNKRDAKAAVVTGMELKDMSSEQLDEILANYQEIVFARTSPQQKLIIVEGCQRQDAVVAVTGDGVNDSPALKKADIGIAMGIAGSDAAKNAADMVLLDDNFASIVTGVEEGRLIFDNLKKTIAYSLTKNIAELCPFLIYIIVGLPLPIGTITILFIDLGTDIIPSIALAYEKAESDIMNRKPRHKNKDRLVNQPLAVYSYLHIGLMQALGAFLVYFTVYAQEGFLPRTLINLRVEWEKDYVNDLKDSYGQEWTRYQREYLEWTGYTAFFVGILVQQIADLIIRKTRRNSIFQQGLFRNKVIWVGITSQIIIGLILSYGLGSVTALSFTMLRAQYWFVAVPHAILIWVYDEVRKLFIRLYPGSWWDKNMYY
inactive: [1] -0.001 | [2] -0.006 | [3] 0 | [4] 0.005 | Nexturastat A -0.132 | vemurafenib -0.03 | [5] -0.072 | [6] -0.021 | givinostat -0.009 | barasertib 0.015 | [7] 0.081 | volasertib 0 | [8] -0.029 | epoxomicin 0.013 | [9] 0.04 | [10] -0.031 | [11] -0.047 | rosiglitazone 0.015 | [12] -0.085
active: [13] 0.242

ABCC5 (UniProt O15440)
UniProt O15440, sequence (O15440 whole entry, looked up): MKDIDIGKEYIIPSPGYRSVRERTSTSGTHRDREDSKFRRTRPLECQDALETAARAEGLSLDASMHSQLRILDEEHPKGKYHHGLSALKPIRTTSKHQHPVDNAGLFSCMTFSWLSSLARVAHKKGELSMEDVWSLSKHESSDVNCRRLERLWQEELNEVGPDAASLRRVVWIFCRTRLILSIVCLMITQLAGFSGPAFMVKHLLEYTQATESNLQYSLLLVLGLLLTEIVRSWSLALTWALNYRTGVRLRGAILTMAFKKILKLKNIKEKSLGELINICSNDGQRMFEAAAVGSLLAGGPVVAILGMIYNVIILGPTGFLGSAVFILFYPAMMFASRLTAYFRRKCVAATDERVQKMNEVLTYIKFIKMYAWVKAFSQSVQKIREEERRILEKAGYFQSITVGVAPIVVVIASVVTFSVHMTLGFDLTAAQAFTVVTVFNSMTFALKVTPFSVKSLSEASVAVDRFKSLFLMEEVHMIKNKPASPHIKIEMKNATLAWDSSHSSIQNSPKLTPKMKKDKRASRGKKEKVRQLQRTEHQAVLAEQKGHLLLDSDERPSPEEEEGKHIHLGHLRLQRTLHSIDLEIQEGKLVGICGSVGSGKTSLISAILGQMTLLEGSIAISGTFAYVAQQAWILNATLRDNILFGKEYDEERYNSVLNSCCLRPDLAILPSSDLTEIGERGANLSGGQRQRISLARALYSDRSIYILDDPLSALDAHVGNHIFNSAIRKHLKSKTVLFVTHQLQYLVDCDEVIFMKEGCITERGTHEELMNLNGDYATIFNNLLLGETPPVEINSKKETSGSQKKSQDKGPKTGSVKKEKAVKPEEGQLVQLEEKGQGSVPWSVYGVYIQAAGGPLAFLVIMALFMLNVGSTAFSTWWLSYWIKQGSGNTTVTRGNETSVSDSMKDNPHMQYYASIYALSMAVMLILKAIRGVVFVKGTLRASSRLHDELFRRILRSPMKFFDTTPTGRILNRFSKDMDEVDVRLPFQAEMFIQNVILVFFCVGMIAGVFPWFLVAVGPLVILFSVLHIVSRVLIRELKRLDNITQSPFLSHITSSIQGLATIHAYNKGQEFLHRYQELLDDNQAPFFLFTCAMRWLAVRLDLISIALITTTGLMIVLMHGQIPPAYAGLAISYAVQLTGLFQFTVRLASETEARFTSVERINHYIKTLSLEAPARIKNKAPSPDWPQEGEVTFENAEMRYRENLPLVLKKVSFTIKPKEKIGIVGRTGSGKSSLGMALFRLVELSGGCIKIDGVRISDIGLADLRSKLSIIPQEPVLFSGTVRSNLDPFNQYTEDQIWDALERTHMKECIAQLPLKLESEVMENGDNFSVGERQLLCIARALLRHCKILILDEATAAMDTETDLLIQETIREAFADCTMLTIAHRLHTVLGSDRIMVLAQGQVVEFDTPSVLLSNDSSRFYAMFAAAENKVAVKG
inactive: [1] 0.107 | [2] -0.033 | [3] 0.035 | [4] -0.073 | Nexturastat A 0.007 | vemurafenib -0.183 | [5] -0.031 | [6] 0.1 | givinostat 0.028 | barasertib 0.026 | [7] -0.075 | volasertib 0.027 | [8] 0.023 | epoxomicin -0.028 | [9] 0.024 | [10] -0.031 | [11] -0.069 | rosiglitazone -0.003 | [12] 0.028 | [13] 0.075

ARFRP1 (UniProt Q13795)
UniProt Q13795, sequence (Q13795 whole entry, looked up): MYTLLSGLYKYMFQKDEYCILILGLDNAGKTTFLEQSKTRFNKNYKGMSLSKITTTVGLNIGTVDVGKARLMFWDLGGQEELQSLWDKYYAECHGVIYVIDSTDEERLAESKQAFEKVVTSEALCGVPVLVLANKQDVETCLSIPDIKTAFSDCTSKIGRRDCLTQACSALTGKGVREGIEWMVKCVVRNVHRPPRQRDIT
inactive: [1] 0.138 | [2] 0.003 | [3] 0.082 | [4] 0.069 | Nexturastat A -0.048 | vemurafenib 0.033 | [5] 0 | [6] 0.046 | givinostat 0.012 | barasertib -0.015 | [7] -0.038 | volasertib -0.05 | [8] 0.048 | epoxomicin 0.037 | [9] 0.026 | [10] -0.23 | [11] 0.012 | rosiglitazone -0.021 | [12] -0.021 | [13] 0.071

AGPAT5 (UniProt Q9NUQ2)
UniProt Q9NUQ2, sequence (Q9NUQ2 whole entry, looked up): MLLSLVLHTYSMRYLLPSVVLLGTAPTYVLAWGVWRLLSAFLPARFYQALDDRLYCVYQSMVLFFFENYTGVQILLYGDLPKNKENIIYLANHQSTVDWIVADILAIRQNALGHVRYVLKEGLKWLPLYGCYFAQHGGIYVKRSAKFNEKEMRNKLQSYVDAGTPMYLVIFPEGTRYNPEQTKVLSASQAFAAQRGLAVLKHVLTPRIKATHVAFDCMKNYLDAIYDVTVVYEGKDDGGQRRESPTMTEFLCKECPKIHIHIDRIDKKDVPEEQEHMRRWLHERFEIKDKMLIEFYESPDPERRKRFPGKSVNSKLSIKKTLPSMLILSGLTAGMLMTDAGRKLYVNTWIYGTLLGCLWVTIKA
inactive: [1] -0.02 | [2] -0.009 | [3] 0.012 | [4] -0.068 | Nexturastat A -0.061 | vemurafenib 0.008 | [5] 0.095 | [6] -0.088 | givinostat -0.05 | barasertib 0.015 | [7] -0.169 | [8] -0.068 | epoxomicin 0.007 | [9] 0.023 | [10] -0.13 | [11] 0 | rosiglitazone 0.01 | [12] -0.067 | [13] -0.25
active: volasertib -0.281

AP2M1 (UniProt Q96CW1)
UniProt Q96CW1, sequence (Q96CW1 whole entry, looked up): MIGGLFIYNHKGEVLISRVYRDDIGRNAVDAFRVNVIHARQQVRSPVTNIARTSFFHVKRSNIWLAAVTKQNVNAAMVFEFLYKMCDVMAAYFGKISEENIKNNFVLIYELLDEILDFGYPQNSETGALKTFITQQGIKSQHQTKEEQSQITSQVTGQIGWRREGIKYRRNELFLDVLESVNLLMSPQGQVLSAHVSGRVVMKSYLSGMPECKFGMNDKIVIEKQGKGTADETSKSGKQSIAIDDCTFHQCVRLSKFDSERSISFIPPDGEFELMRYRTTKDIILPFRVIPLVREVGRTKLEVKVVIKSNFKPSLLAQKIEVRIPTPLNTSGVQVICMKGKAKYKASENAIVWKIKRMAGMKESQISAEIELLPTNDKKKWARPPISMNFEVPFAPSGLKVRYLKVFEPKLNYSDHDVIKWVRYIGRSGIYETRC
inactive: [1] 0.022 | [2] -0.019 | [3] -0.023 | [4] 0.002 | Nexturastat A 0.073 | vemurafenib -0.006 | [5] 0.014 | [6] -0.049 | givinostat 0.031 | barasertib -0.074 | [7] 0.072 | volasertib -0.041 | [8] 0 | epoxomicin 0.002 | [9] 0.013 | [10] -0.006 | [11] -0.046 | rosiglitazone -0.018 | [12] 0.023 | [13] 0.006

ARL2BP (UniProt Q9Y2Y0)
UniProt Q9Y2Y0, sequence (Q9Y2Y0 whole entry, looked up): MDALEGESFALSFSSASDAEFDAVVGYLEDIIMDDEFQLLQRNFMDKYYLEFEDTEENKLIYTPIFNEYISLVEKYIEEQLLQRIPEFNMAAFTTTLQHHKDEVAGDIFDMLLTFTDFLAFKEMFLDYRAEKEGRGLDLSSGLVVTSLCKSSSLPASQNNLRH
active: volasertib -0.682
inactive: [1] 0.154 | [2] -0.033 | [3] 0.012 | [4] 0.281 | Nexturastat A 0.043 | vemurafenib -0.031 | [5] 0.071 | [6] 0.102 | givinostat -0.041 | barasertib 0.079 | [7] -0.222 | [8] 0.023 | epoxomicin -0.008 | [9] -0.022 | [10] -0.048 | [11] 0.032 | rosiglitazone 0.019 | [12] -0.062 | [13] -0.183

AGO1 (UniProt Q9UL18)
inactive: [1] -0.213 | [2] -0.021 | [3] -0.025 | [4] 0.193 | Nexturastat A 0.084 | vemurafenib -0.023 | [5] -0.006 | [6] -0.111 | givinostat 0.071 | barasertib -0.064 | [7] 0.215 | volasertib 0.124 | [8] -0.1 | epoxomicin -0.148 | [9] -0.029 | [10] 0.032 | [11] 0.098 | rosiglitazone 0.042 | [12] 0.14 | [13] -0.151
